Source: PubChem (Broad Institute)
Shh pathway inh – blocks Sonic Hedgehog signaling; inhibition, % (no concentration beside the values); Shh-LIGHT2 Gli-luciferase reporter, 30 h; AID 2313; hit rate 2.1% among 22,000;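 active means mean inhibition across valid replicates above about 65%, limit read from the data; inconclusive means mean under the limit, yet half or more replicates past it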;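 further: pathway switched on by Shh-conditioned medium diluted 1 in 25 in low serum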
NOMO-1 viab – STK33 inhibitor candidate reducing NOMO-1 cell viability | NOMO-1 AML viability, CellTiter-Glo luminescence, 72 h | hit rate 7.5% among 37,000 | inhibition, % (concentration not given with the values); in the data active means inhibition above about 80%; inconclusive means no clear call, values can overlap the other calls
MITF inh – inhibitors of MITF | TRPM1 promoter luciferase, luminescence, 24 h | inhibition, % (test concentration not listed) | hit rate 0.28% among 37,000; in the data active means inhibition above about 85%; inconclusive means no clear call, values can overlap the other calls; inactive means below about 68%;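 further: human melanocyte line stably carrying TRPM1 promoter luciferase reporter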
Numbers stand for hits. Sampled rows, rich in hits. Any-hit rate of the full collection: about 7.8%.

How did COC(=O)c1ccc(C=Nc2ccc3oc(-c4ccc(C)cc4)nc3c2)cc1 do in these assays?
Shh pathway inh: inactive; NOMO-1 viab: inactive; MITF inh: inactive

How did Cc1cc(C)c(NC(=O)CSc2nncc3ccccc23)c([N+](=O)[O-])c1 do in these assays?
NOMO-1 viab: inactive; MITF inh: inactive

How did C[C@H]1CN([C@@H](C)CO)C(=O)c2cc(NS(=O)(=O)c3ccc(F)cc3)ccc2O[C@H]1CN(C)Cc1ccc(Oc2ccccc2)cc1 do in these assays?
NOMO-1 viab: inactive; MITF inh: inactive

How did Cc1cccc(OC(=O)C(Cc2ccccc2)N2C(=O)C3C4CCC(C4)C3C2=O)c1C (stereo unspecified) do in these assays?
NOMO-1 viab: inactive; MITF inh: inactive

Results for CNC(=O)CCc1cc2ccccc2[nH]1 ?
Shh pathway inh: inactive; NOMO-1 viab: inactive; MITF inh: inactive

What do the screens show for `C=C(C)C(=O)O[C@H]1[C@H]2C(=C)C(=O)O[C@@H]2C[C@@H](C)[C@@H]2O[C@@H]2C(=O)[C@](C)(O)[C@@H]1OC(C)=O`?
Shh pathway inh: 85.0; NOMO-1 viab: 122.2; MITF inh: inactive

How did C[C@@H]1CN([C@H](C)CO)C(=O)Cc2cc(NC(=O)Nc3ccccc3)ccc2O[C@@H]1CN(C)Cc1ccc(Cl)c(Cl)c1 do in these assays?
Shh pathway inh: inactive; NOMO-1 viab: 99; MITF inh: inactive

What do the screens show for `CSc1cccc(NC(=O)C(C)NS(=O)(=O)c2ccccc2)c1` (stereo unspecified)?
NOMO-1 viab: inactive; MITF inh: inactive

Results for CCCN1C(=O)C(O)(CC(=O)c2ccc(OC)c([N+](=O)[O-])c2)c2ccccc21 (stereo unspecified) ?
NOMO-1 viab: 118; MITF inh: inactive

What do the screens show for `C[C@@H]1CN([C@H](C)CO)C(=O)Cc2cc(NS(=O)(=O)c3ccccc3)ccc2O[C@@H]1CN(C)Cc1ccc(C(F)(F)F)cc1`?
Shh pathway inh: inactive; NOMO-1 viab: inconclusive; MITF inh: inactive

What do the screens show for `Cc1cc(C)c(S(=O)(=O)NCC(=O)Nc2ccc(C(C)C)cc2)c(C)c1`?
NOMO-1 viab: 95; MITF inh: inactive

What do the screens show for `CCOC(=O)c1cnc2ccc(OCC)cc2c1N(C)Cc1ccccc1`?
Shh pathway inh: inactive; NOMO-1 viab: 96; MITF inh: inactive

How did C[C@@H]1CN([C@H](C)CO)C(=O)c2cccc(NC(=O)c3ccc(-c4nccs4)cc3)c2O[C@H]1CN(C)Cc1ccc(C(=O)O)cc1 do in these assays?
Shh pathway inh: inactive; NOMO-1 viab: inactive; MITF inh: inactive

How did COc1ccc(NC(=O)Nc2ccc3c(c2)C(=O)N([C@H](C)CO)C[C@@H](C)[C@@H](CN(C)Cc2ccc(C(F)(F)F)cc2)O3)cc1 do in these assays?
NOMO-1 viab: inactive; MITF inh: inactive

What do the screens show for `COc1ccc(NC(=O)CN2CCN(S(=O)(=O)c3ccc(F)cc3)CC2)cc1`?
NOMO-1 viab: inactive; MITF inh: inactive

How did CCC(Oc1ccccc1)C(=O)Nc1cc2oc3ccccc3c2cc1OC (stereo unspecified) do in these assays?
NOMO-1 viab: inactive; MITF inh: inactive

How did COC(=O)COc1ccc(NC(=O)c2ccc([N+](=O)[O-])c(C)c2)cc1 do in these assays?
NOMO-1 viab: 117.6; MITF inh: inactive

What do the screens show for `C[C@H](CO)N1C[C@H](C)[C@@H](CN(C)Cc2ccc3c(c2)OCO3)Oc2ccc(NC(=O)Nc3ccccc3)cc2C1=O`?
NOMO-1 viab: inactive; MITF inh: inactive

How did CC1=CC(=O)C2=C(C)CC[C@@H]3[C@H](OC(=O)[C@H]3C)[C@@H]12 do in these assays?
Shh pathway inh: inactive; NOMO-1 viab: inactive; MITF inh: inactive

How did C=C1CC[C@@H]2[C@](C)(CO)[C@H](O)CC[C@@]2(C)[C@@H]1C/C=C1/C(=O)OC[C@H]1O do in these assays?
Shh pathway inh: inactive; NOMO-1 viab: 107.8; MITF inh: inactive

What do the screens show for `C[C@H](CO)N1C[C@H](C)[C@@H](CN(C)C(=O)Nc2ccc(F)cc2)Oc2ccc(NC(=O)Nc3ccc(C(F)(F)F)cc3)cc2C1=O`?
Shh pathway inh: inactive; NOMO-1 viab: inactive; MITF inh: inactive

Results for Cc1cc(C)nc(NS(=O)(=O)c2ccc(NC(=S)NC(=O)c3ccccc3)cc2)n1 ?
NOMO-1 viab: inactive; MITF inh: inactive

How did COc1cc(CCC(O)CC(O)CCc2ccc(O)c(O)c2)ccc1O (stereo unspecified) do in these assays?
Shh pathway inh: inactive; NOMO-1 viab: inactive; MITF inh: inactive

Results for C[C@@H]1CN([C@H](C)CO)C(=O)c2cccc(NC(=O)c3nc4ccccc4s3)c2O[C@@H]1CN(C)CC1CCCCC1 ?
Shh pathway inh: inactive; NOMO-1 viab: inactive; MITF inh: inactive

How did Cc1cc(C)c(NC(=O)CSc2nc(-c3ccccc3)c(-c3ccccc3)[nH]2)c(C)c1 do in these assays?
NOMO-1 viab: 101; MITF inh: 92

Results for C[C@H](CO)N1C[C@H](C)[C@@H](CN(C)Cc2ccc(-c3ccccc3)cc2)Oc2c(NC(=O)Nc3ccc(C(F)(F)F)cc3)cccc2C1=O ?
Shh pathway inh: inactive; NOMO-1 viab: inactive; MITF inh: inactive

What do the screens show for `C[C@@H]1CN([C@H](C)CO)C(=O)c2cc(NC(=O)c3ccncc3)ccc2O[C@H]1CN(C)Cc1ccc(-c2ccccc2)cc1`?
Shh pathway inh: 89.2; NOMO-1 viab: 93.0; MITF inh: inactive

How did Cc1ccc(C)c(NC(=O)CN(c2ccc(F)c(Cl)c2)S(C)(=O)=O)c1 do in these assays?
NOMO-1 viab: inactive; MITF inh: inactive

How did C=C1C2=C(O[C@H](/C(C)=C/C(C)CC(C)CC)[C@@H](O)[C@@H]2O)C(=O)N1OC (stereo partly specified) do in these assays?
Shh pathway inh: inactive; NOMO-1 viab: 107; MITF inh: inactive

Results for OC(Cc1cccnc1)(c1ccccc1)c1ccccc1 ?
Shh pathway inh: 71; NOMO-1 viab: inactive; MITF inh: inactive

What do the screens show for `COc1ccc(S(=O)(=O)N(C)CC(=O)Nc2cccc([N+](=O)[O-])c2)cc1Cl`?
NOMO-1 viab: inactive; MITF inh: inactive

How did COc1ccc(NC(=O)Nc2ccc3c(c2)CC(=O)N([C@@H](C)CO)C[C@H](C)[C@@H](CN(C)Cc2ccc(C(=O)Nc4ccccc4N)cc2)O3)cc1 do in these assays?
NOMO-1 viab: inactive; MITF inh: inactive

How did COc1cc([N+](=O)[O-])ccc1NC(=S)NC(=O)COc1ccc(C)cc1 do in these assays?
NOMO-1 viab: inactive; MITF inh: inactive

What do the screens show for `c1ccc2cc3c(Nc4ccc(N5CCOCC5)cc4)ccnc3cc2c1`?
NOMO-1 viab: 136; MITF inh: inactive

Results for Cc1ccc(C(O)(COC(=O)C(C)C)COC(=O)C(C)C)c(O)c1 ?
Shh pathway inh: inactive; NOMO-1 viab: 117; MITF inh: inactive

Results for COc1cc(CCC(O)CC(=O)CCc2ccccc2)ccc1O (stereo unspecified) ?
Shh pathway inh: inactive

Results for Cc1cc(=O)oc2cc(OC(C)C(=O)Nc3ccccc3[N+](=O)[O-])ccc12 (stereo unspecified) ?
NOMO-1 viab: inactive; MITF inh: inactive

Results for CCN(CC(=O)Nc1cccc(SC)c1)S(=O)(=O)c1ccc(C)cc1 ?
NOMO-1 viab: inactive; MITF inh: inactive
